Screening results deposited in PubChem by several laboratories.
Most compounds without a hit are left out; they make up all but 3.2% or so of the library.
SMARCA2 act: SMARCA2 (BRM) function activators, primary screen, cell-based, luminescence, high throughput; MG213 cells, MMTV-luciferase reporter, dexamethasone, overnight; activation, % at 9.1 µM; 370,000 tested, 1% active; AID 652017, 2013; in the data active = activation above about 7.8%;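 note: 0% = vehicle wells and 100% = reference activator wells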
dFosB act-1: activators of delta FosB homodimer, primary screen, biochemical, fluorescence polarization, TAMRA-CDK5 oligo, single point. AID 493131, 2011. Protein FosB (Mus musculus), P13346. activation, % at 25 µM. purified delta FosB; percent of positive-control signal above neutral wells. 340,000 tested, 0.99% active;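 active = mean activation above about 17%, with every replicate also reaching it, limit read from the data, passing the limit was not always enough; inconclusive = only one of the two conditions met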
Dyrk1A ADPGlo: rat Dyrk1A kinase inhibitors, primary screen, biochemical, single point, plate reader; ADP-Glo luminescence, NFATc1 peptide; 310,000 tested, 0.43% active; inhibition, % at 12.5 µM; Dual specificity tyrosine-phosphorylation-regulated kinase 1A (Rattus norvegicus), Q63470; in the data active = inhibition above about 50%;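 note: plate controls were vehicle with enzyme for no effect and no enzyme for full effect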
Rtt109 Vps75: inhibitors of C. albicans Rtt109/Vps75 HAT, primary screen, biochemical, ThioGlo CoA-SH fluorescence, plate reader; Histone acetyltransferase RTT109 (Candida albicans (strain SC5314 / ATCC MYA-2876)), …; purified Rtt109/Vps75, 4 h; inhibition, % at 34.9 µM; 330,000 tested, 0.16% active; AID 540336, 2011;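 active = inhibition of at least 50% in every replicate; inconclusive = best replicate reaches 50% inhibition but some replicates fall short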
Target sequence (Q5AAJ8 whole entry, looked up): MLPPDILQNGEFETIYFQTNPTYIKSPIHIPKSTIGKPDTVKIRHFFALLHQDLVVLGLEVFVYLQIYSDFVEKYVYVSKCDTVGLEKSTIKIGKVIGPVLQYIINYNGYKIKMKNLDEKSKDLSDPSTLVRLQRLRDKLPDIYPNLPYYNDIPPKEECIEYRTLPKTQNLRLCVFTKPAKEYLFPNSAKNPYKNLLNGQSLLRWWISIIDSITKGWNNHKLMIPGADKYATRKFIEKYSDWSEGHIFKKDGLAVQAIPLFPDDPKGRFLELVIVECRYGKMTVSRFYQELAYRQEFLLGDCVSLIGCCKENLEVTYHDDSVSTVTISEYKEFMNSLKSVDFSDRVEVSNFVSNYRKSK
CDK5 inh: inhibitors of human CDK5/p35 kinase, primary screen, biochemical, single concentration. Cyclin-dependent kinase 5 (Homo sapiens) + Cyclin-dependent kinase 5 activator 1 (Homo …. Recombinant CDK5/p35, ADP-Glo luminescence, 60 min. inhibition, % at 10 µM. 330,000 tested, 0.01% active. AID 488839, 2010;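 active = highest replicate inhibition of at least 50% and at least 75% of replicates reaching 50%; inconclusive = only one of the two criteria met; inactive = both criteria failed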;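 note: plate controls were DMSO neutral control for no effect and GW8510 at 10 µM for full effect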
esBAF inh: Bmi1 luciferase reporter increase in mESCs, primary screen, esBAF inhibitor project, mouse ES cells, Bmi1 luciferase knock-in, single point; 24 h; 100% = twice the neutral-well signal; reporter increase, % at 12.5 µM; 350,000 tested, 2% active; in the data active = activation above about 40%; inconclusive = no clear call, values can overlap the other calls;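 note: 0% = median of the plate's neutral control wells and 100% = double that signal; a rise in the Bmi1 reporter signal indicates esBAF inhibition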
dFosB act-2: activators of mouse delta FosB DNA binding, confirmation, biochemical, fluorescence polarization, TAMRA-CDK5 oligo, cherry-picked samples | 2,400 tested, under 10 active | activation, % at 24.9 µM | purified delta FosB; normalised: neutral wells 0, positive control 100 | shares compounds with dFosB act-1;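 active = highest replicate activation at or above 34% and every replicate reaching that threshold; inconclusive = meets only one of the two criteria; inactive = meets neither criterion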;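 note: higher polarization means more probe DNA bound by delta FosB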
Starred values were filed as active, the others as inactive; u = inconclusive; x = no result shown.

SMILES	SMARCA2 act	dFosB act-1	Dyrk1A ADPGlo	Rtt109 Vps75	CDK5 inh	esBAF inh	dFosB act-2
CC(=O)NCc1ccc(S(=O)(=O)N2CCN(S(=O)(=O)c3ccc4ccccc4c3)CC2)cc1	1	49*	-2	-3	2	3	3
Cc1cc(=O)[nH]c(N/N=C/c2c(C)nn(-c3ccc(F)cc3)c2Cl)n1	-5	46*	x	-2	2	-4	0
Cc1ccccc1Cn1c(=O)n(-c2ccccc2)c(=O)c2ccc(C(=O)NCc3ccco3)cc21	1	45*	-7	0	0	-3	1
COc1ccc(-c2csc(NC(=S)NC(=O)c3ccc(S(=O)(=O)N(C)C)cc3)n2)cc1OC	-3	29*	0	-12	0	x	0
Cc1cccc(NS(=O)(=O)c2ccc3[nH]c(=O)[nH]c3c2)c1C	-1	-6	6	5	-1	-5	x
CC(C)NC(=O)Nc1ccc2c(c1)C(=O)N([C@@H](C)CO)C[C@@H](C)[C@H](CN(C)C(=O)Nc1ccc(F)cc1)OCCCC[C@H](C)O2	x	x	x	x	x	-2	x
COc1ccccc1C(=O)Nc1nc2cc3c(cc2s1)OCCO3	x	31*	-6	-5	0	35	5
COCC#Cc1cnc2c(c1)C(=O)N([C@H](C)CO)C[C@H](C)[C@H](CN(C)C(=O)C1CCCCC1)O2	x	x	x	x	x	-2	x
O=C(C[C@@H]1CC[C@@H](NC(=O)C2CCC2)[C@H](CO)O1)Nc1nccs1	x	x	x	x	x	-2	x
O=C(Cn1ncc2c([nH]c3ccccc32)c1=O)Nc1ccc(F)cc1F	-2	64*	-4	0	1	0	9
CO[C@H]1CN(C)C(=O)c2ccc(NC(=O)Cc3ccccc3)cc2OC[C@@H](C)N(C)C[C@@H]1C	x	x	x	x	x	1	x
COc1ccccc1NC(=O)N[C@@H]1CC[C@H](CCNC(=O)Cc2ccccn2)O[C@@H]1CO	x	x	x	x	x	0	x
O=C1NC[C@H](CCCCN2C[C@H](Cc3ccccc3)N(CC3CCCCC3)C(=O)C2=O)N(CCc2ccc(O)cc2)C1=O	-3	x	x	x	x	x	x
COc1ccc(-c2cc(C(=O)Nc3nc4ccccc4s3)c3ccccc3n2)cc1OC	2	65*	-5	3	-1	7	u
Cc1c(Cl)cccc1NC(=O)NCc1ccc(F)cc1	1	28*	x	x	-1	x	-3
O=C1CC(C(=O)Nc2ccc(Cl)c(Cl)c2)S/C(=N\N=C\c2ccco2)N1 (configuration not stated)	4	32*	-7	5	-1	x	0
CCc1ccc(OCC(=O)NNC(=O)Cc2c(F)cccc2Cl)cc1	1	29*	x	u	1	x	-4
COc1cccc(C(=O)Nc2ccc3c(c2)C(=O)N(C)C[C@@H](OC)[C@@H](C)CN(CCc2ccccc2)[C@@H](C)CO3)c1	x	x	x	x	x	7	x
COc1cc(NC(=O)c2nn(C)c3c2CS(=O)(=O)c2ccccc2-3)cc(OC)c1	-4	23*	-2	3	-1	-5	0
CCNC(=O)[C@@H]1[C@@H](CO)[C@@H]2Cn3c(ccc(C4=CCCC4)c3=O)[C@@H]2N1C(=O)C1CC1	x	x	x	x	x	-4	x
COc1cc(-c2cnc3c(NC(C)=O)cc(-c4ccc(N5CCN(C)CC5)cc4)cn23)cc(OC)c1OC	-4	x	x	x	x	-17	x
Cc1ccccc1NC(=O)Cn1cnc2c(oc3nc4c(cc32)CCCC4)c1=O	5	-7	-14	1	-1	2	x
Clc1ccc(Cn2cc(/C=N/n3cnnc3)c3ccccc32)c(Cl)c1	-2	25*	-2	-1	-1	x	3
CCCNC(=O)C[C@H]1C[C@@H]2c3cc(NC(=O)CC4CC4)ccc3O[C@@H]2[C@H](CO)O1	x	x	x	x	x	-3	x
O=C(NCc1ccc(F)cc1)NC(=O)c1ccc(Cl)cc1	-2	32*	-1	7	0	-8	5
SMILES	SMARCA2 act	dFosB act-1	Dyrk1A ADPGlo	Rtt109 Vps75	CDK5 inh	esBAF inh	dFosB act-2
O=C(COc1ccc([N+](=O)[O-])cc1)Nc1ccccc1C(=O)NC1CC1	-2	26*	17	20	0	-2	2
Cc1ccc2nc(-c3ccc(SCC(=O)O)nc3)[nH]c2c1	-4	0	37	11	1	-7	x
CCCn1c(SCC(=O)NCC(=O)Nc2ccc(F)c(F)c2F)nc2ccccc2c1=O	-3	26*	x	0	0	-4	2
COc1cc(-c2ccc3c(=O)c4ccccc4n(C)c3c2)cc(OC)c1OC	1	35*	2	-6	0	13	4
Cc1ccc(/C=N/NC(=O)c2nnn(-c3nonc3N)c2CSc2ccccc2)cc1	-3	24*	0	9	2	x	2
C[C@@H]1CN([C@@H](C)CO)C(=O)c2cccc(NC(=O)Nc3ccccc3)c2O[C@H]1CN(C)S(=O)(=O)c1cn(C)cn1	x	x	x	x	x	-7	x
NS(=O)(=O)c1ccc(NC(=O)COC(=O)/C(=C/c2cccs2)c2cccs2)cc1	2	27*	-1	12	-3	x	1
COc1ccc(OC)c(-c2oc3ccccc3c(=O)c2O)c1	1	-1	3	6	1	15	x
Cc1cc(C)cc(NC(=O)Cn2nnc(C(=O)NCc3ccccc3Cl)c2N)c1	-1	41*	4	0	-7	5	0
CCC(=O)N(C)C[C@H]1Oc2ncc(-c3ccc(C(=O)N(C)C)cc3)cc2C(=O)N([C@@H](C)CO)C[C@H]1C	x	x	x	x	x	-2	x
COc1ccc(CC(=O)OCC(=O)Nc2ccc(C(=O)Nc3ccc(OC)cc3)cc2)cc1	-1	22*	-5	-5	2	x	6
